Experimental data reported in the supplement of paper PMC11732987, “Enantioselective OTUD7B fragment discovery through chemoproteomics screening and high-throughput optimisation” (Communications Chemistry, 2025).

Assays:
Assay in all cases: log2 ratio of Biotin-Ahx-Ub-VS probe labelling (fragment/DMSO); higher = less target engagement (more negative = stronger competition), active = hit call of the paper (q ≤ 0.05, log2 ratio ≤ -1)
Settings in all cases: compound concentration: 200 uM; treatment time: 3 h
USP34 = USP34 (UniProt Q70CQ2)
How it was run: (§1)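 HEK293T lysate in Tris/CHAPS/IGEPAL buffer with protease inhibitors (495 µg per sample) was given fragment at 200 µM or vehicle for 3 h, in triplicate. It then received Biotin-Ahx-Ub-VS at 0.5 µM final for 1 h. Labelled DUBs were NeutrAvidin-enriched, digested with LysC and trypsin, and run by diaPASEF LC-MS/MS. Values are average log2 fragment/vehicle ratios by unpaired t-test on global-median-normalised Spectronaut quantities of proteins with ≥2 unique peptides.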

USP36 = target: T1, USP36 (UniProt Q9P275)
T1 sequence (whole entry): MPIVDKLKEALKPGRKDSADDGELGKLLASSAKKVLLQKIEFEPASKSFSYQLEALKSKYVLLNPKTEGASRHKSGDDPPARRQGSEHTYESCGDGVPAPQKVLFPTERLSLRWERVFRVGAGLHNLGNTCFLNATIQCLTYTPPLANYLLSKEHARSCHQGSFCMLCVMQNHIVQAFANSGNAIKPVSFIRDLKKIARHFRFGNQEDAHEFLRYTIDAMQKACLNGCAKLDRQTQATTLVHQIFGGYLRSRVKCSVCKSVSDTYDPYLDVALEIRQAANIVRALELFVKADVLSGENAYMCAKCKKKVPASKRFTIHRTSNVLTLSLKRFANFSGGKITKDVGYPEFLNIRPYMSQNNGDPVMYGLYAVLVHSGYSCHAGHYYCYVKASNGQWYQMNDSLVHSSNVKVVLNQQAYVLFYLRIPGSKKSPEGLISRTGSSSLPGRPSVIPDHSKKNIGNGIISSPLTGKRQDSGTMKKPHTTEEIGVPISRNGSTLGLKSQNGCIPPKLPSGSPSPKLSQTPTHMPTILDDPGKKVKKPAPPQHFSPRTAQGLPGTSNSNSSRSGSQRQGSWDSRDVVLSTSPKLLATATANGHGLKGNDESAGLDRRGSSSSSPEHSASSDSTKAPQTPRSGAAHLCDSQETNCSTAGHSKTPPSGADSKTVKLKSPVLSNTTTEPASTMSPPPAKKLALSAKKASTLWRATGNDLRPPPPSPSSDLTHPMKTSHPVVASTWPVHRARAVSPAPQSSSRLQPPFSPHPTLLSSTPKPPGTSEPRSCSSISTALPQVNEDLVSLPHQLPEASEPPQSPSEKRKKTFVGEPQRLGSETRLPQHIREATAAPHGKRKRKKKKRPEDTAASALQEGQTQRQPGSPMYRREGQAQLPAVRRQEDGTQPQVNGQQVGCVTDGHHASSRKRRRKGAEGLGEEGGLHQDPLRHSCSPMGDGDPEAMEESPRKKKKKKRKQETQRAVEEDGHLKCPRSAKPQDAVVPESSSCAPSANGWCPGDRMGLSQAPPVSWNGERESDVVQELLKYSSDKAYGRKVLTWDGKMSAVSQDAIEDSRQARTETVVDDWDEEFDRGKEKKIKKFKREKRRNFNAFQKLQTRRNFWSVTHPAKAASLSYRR
How it was run: as §1

USP38 = target: T2, USP38 (UniProt Q8NB14)
T2 sequence (whole entry): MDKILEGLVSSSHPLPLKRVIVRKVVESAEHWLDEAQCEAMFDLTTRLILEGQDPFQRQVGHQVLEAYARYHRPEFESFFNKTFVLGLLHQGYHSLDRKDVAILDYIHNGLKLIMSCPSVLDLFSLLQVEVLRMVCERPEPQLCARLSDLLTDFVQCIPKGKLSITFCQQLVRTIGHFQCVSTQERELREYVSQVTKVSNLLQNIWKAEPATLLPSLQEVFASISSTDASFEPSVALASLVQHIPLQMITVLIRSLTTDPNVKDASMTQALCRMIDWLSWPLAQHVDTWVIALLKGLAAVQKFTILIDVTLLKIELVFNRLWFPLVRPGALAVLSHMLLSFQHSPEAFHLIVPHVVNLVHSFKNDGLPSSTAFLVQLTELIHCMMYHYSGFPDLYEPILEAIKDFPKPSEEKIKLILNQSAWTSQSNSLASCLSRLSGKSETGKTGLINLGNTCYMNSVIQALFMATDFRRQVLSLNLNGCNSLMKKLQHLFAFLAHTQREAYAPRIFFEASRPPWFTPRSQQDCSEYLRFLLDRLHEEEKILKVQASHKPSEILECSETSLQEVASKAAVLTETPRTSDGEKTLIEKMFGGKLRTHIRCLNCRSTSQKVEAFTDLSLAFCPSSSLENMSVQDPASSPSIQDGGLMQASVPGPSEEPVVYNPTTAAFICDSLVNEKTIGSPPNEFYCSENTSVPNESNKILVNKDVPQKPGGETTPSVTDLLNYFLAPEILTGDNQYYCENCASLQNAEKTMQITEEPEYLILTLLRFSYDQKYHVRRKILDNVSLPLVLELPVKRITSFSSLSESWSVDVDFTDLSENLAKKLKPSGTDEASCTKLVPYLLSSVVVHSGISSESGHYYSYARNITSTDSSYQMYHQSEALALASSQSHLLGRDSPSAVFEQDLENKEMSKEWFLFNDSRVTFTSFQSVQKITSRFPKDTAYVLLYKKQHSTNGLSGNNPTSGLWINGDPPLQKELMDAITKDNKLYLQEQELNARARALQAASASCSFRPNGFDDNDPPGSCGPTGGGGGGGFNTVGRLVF
How it was run: as §1

USP39 = target: T3, USP39 (UniProt Q53GS9)
T3 sequence (whole entry): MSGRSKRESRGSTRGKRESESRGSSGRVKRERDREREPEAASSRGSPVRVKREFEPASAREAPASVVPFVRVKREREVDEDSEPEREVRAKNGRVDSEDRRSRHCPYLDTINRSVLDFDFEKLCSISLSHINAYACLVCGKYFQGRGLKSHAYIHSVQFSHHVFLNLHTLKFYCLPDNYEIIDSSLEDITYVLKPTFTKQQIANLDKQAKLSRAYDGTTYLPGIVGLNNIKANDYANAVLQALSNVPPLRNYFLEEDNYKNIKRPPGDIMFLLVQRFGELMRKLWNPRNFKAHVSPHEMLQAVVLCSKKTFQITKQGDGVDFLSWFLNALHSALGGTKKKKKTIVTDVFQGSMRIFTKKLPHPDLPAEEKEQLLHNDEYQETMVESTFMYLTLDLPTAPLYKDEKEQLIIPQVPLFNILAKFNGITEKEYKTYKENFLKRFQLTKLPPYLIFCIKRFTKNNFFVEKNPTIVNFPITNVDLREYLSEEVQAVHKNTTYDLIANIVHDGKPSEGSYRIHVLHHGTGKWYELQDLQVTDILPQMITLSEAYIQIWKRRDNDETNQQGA
How it was run: as §1

USP4 = target: T4, USP4 (UniProt Q13107)
T4 sequence (whole entry): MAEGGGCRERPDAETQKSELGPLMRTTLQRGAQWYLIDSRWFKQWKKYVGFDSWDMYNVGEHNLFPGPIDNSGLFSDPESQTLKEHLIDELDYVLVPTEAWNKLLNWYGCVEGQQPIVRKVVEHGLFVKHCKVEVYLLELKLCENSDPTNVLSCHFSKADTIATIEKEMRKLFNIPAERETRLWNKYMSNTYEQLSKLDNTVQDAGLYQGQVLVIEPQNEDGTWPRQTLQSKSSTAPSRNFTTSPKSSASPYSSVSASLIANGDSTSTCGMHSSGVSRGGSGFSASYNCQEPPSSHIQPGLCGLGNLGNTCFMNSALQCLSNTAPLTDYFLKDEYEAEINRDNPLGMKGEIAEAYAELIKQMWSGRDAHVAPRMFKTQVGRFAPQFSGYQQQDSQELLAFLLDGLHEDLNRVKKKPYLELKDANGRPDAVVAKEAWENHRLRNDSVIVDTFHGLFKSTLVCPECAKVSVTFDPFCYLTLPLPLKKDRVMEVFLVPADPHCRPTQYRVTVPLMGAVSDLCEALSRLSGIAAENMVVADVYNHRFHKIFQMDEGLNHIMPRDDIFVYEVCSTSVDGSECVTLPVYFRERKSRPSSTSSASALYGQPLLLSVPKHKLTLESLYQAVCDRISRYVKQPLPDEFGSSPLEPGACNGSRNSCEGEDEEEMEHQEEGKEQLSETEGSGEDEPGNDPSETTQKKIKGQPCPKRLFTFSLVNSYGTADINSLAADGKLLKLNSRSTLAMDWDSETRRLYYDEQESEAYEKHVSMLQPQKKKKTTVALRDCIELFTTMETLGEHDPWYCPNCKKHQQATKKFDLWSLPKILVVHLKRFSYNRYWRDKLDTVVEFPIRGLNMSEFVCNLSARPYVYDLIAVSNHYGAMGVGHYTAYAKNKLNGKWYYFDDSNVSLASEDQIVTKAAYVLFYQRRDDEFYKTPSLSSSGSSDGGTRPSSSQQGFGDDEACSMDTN
How it was run: as §1

Measured: log2 ratio of Biotin-Ahx-Ub-VS probe labelling

USP34, sequence (Q70CQ2 whole entry, the tested form may be a part): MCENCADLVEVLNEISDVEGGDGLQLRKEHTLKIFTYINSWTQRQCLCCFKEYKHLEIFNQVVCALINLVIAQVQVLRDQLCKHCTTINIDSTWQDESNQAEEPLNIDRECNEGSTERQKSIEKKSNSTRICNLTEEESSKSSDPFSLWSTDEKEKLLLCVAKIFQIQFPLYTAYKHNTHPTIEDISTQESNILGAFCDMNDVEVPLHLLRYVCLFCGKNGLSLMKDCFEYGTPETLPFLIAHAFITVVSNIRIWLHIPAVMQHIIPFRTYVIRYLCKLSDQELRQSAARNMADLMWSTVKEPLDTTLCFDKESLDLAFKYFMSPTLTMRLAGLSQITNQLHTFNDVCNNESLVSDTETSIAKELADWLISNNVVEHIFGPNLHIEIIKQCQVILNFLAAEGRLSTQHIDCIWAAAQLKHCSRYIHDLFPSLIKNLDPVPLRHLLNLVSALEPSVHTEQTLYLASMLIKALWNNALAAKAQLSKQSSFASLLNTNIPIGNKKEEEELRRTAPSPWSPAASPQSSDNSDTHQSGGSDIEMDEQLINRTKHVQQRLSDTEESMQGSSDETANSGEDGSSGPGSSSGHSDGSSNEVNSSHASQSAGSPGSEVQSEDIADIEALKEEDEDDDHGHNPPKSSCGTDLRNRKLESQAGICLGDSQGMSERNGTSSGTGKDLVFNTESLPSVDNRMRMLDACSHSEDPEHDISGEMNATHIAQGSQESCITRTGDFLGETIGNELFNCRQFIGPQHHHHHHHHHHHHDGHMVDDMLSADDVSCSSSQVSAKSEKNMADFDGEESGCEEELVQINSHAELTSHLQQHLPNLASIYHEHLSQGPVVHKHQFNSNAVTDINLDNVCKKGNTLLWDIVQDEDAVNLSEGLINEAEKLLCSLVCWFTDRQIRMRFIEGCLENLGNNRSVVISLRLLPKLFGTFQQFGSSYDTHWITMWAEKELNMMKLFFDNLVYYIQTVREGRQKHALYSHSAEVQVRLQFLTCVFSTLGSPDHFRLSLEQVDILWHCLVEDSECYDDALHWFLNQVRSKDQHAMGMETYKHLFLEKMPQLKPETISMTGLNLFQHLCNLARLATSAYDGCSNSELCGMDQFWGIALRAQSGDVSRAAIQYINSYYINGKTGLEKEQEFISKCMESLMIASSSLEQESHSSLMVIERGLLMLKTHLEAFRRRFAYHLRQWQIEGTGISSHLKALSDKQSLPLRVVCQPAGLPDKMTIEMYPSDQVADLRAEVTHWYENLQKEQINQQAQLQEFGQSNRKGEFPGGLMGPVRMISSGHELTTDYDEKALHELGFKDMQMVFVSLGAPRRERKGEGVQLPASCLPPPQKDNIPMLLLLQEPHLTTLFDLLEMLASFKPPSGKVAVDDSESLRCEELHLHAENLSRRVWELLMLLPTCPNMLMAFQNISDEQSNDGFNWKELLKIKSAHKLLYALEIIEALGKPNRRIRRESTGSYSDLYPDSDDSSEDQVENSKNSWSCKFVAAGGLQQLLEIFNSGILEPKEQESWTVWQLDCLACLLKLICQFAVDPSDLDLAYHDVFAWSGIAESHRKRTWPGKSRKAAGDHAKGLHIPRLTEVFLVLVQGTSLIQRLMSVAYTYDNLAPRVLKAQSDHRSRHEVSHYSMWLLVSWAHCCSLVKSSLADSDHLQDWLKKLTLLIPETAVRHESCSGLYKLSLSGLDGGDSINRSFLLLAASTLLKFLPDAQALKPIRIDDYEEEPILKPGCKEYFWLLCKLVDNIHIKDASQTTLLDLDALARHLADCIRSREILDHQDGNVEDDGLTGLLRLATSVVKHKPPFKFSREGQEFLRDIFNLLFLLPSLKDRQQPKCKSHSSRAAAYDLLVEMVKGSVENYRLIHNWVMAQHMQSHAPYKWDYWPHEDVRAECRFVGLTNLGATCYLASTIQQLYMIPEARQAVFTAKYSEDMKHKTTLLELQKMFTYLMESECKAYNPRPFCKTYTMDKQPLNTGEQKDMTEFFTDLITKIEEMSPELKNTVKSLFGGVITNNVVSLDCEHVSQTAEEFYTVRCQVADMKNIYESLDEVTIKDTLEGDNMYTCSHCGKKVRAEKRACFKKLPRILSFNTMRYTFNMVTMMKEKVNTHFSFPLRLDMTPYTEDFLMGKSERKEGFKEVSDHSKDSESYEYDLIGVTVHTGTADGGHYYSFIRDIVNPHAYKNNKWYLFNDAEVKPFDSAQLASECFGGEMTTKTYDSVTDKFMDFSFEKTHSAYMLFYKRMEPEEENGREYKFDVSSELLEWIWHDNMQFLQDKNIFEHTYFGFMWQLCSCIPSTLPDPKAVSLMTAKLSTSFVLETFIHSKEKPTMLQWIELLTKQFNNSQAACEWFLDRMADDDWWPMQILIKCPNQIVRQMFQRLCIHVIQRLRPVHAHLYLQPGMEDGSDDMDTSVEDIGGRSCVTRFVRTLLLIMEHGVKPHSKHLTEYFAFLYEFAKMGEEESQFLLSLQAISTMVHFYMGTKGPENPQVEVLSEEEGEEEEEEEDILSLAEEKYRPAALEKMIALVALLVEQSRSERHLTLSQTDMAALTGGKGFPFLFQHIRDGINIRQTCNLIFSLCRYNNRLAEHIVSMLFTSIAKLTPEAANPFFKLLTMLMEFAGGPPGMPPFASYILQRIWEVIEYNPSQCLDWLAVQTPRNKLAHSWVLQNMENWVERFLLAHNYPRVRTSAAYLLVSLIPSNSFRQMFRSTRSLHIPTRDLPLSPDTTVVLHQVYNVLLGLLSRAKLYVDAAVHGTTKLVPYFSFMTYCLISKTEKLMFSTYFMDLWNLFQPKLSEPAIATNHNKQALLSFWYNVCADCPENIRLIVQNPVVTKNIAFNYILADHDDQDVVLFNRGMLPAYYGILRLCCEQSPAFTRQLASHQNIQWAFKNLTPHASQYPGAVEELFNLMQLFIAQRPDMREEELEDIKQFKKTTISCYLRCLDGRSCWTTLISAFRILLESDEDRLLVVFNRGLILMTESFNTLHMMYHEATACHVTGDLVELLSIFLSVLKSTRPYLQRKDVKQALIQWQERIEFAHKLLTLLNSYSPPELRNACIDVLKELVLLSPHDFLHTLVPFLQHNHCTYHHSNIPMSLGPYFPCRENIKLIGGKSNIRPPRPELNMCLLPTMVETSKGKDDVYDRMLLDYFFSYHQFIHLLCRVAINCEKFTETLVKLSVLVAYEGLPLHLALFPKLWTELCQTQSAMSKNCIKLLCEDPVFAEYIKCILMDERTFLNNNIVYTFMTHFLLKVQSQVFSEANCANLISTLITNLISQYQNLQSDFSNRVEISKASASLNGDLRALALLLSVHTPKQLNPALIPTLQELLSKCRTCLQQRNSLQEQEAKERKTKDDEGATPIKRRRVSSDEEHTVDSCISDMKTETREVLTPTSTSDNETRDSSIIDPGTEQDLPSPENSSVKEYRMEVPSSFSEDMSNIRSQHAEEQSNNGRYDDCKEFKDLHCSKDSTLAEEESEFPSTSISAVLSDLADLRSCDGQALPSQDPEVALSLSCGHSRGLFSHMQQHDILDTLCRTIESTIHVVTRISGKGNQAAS

Cc1n[nH]c2c1CN(C(=O)CCl)CC2
inactive: USP34 -0.404 | USP36 -0.284 | USP38 -0.715 | USP39 0.183 | USP4 -0.888
